Compounds without any hit were thinned out: in the full panel of roughly 79,000, 15% have a hit. No stated cut-off is given here; in the data, active means growth inhibition above about 70%; inactive means the rest.
What was measured:
[1] = NCI Yeast Anticancer Drug Screen. Data for the rad50 strain (AID 155);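 further: 0% = growth of vehicle-only cultures of the same strain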; conditions: S. cerevisiae rad50 strain growth inhibition; at 50.0 µM; stronger effect = higher value
In short: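 Cells are treated with compound, grown, and their growth is then scored against vehicle-only cultures of the same repair-deficient yeast strain.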

[2] = NCI Yeast Anticancer Drug Screen. Data for the mec2-1 strain (AID 157); conditions: S. cerevisiae mec2-1 strain, at 50.0 µM, stronger effect = higher value
In short: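 Vehicle-treated cultures served as reference for growth inhibition of compound-exposed mec2-1 yeast.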

[3] = NCI Yeast Anticancer Drug Screen. Data for the sgs1 mgt1 strain (AID 161);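 further: 0% = growth of cultures given vehicle only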; conditions: S. cerevisiae sgs1 mgt1 strain, at 50.0 µM, stronger effect = higher value
In short: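 Genetically altered yeast, compound exposure, growth inhibition relative to vehicle.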

[4] = NCI Yeast Anticancer Drug Screen. Data for the cln2 rad14 strain (AID 165);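 further: 0% = growth equal to vehicle treated cultures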; conditions: S. cerevisiae cln2 rad14 strain, at 50.0 µM, stronger effect = higher value
In short: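 Each compound was tested on cln2 rad14 yeast. Inhibition of growth was calculated against vehicle-exposed controls.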

[5] = NCI Yeast Anticancer Drug Screen. Data for the bub3 strain (AID 167); conditions: S. cerevisiae bub3 mutant strain, at 50.0 µM, stronger effect = higher value
In short: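 Part of a panel of yeast mutants defective in DNA damage repair or cell cycle regulation. Each strain is grown with compound, and inhibition is calculated relative to solvent-treated cultures.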

[6] = NCI Yeast Anticancer Drug Screen. Data for the mlh1 rad18 strain (AID 175); conditions: S. cerevisiae mlh1 rad18 strain growth inhibition; at 50.0 µM; stronger effect = higher value
In short: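 Vehicle-treated cultures served as the reference for growth inhibition in a yeast strain carrying DNA damage repair alterations exposed to each compound.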

Measured: growth inhibition

COc1cc(Br)cc(OC)c1Oc1cc(OC)c(OC)c(OC)c1Br
inactive: [1] 45.8% | [2] 12.4% | [3] 36% | [4] 2.4% | [5] 10.8% | [6] 24.9%

Oc1c(O)c(O)c(O)c(O)c1O
inactive: [1] -5.3% | [2] 4.15% | [3] 7.45% | [4] -13.9% | [5] -0.45% | [6] -3%

CC1CCC(C(C)C)/C(=N\O)C1 (configuration not stated)
inactive: [1] 4.8% | [2] -19.4% | [3] -11.9% | [4] -7.7% | [5] -6.4% | [6] 2.05%

NC(=O)NCc1ccc(CNC(N)=O)cc1
inactive: [1] 11.3% | [2] 15.1% | [3] -2.9% | [4] -61.5% | [5] 3.25% | [6] 3.35%

COc1cc(N)c(OC)nn1
inactive: [1] -1.1% | [2] 9.4% | [3] 3.15% | [4] -14.8% | [5] 11.3% | [6] -10.4%

O=[P+](O)c1cc2c3ccccc3ccc2c2ccccc12
inactive: [1] -34.9% | [2] 11.8% | [3] 32% | [4] -12.3% | [5] 33% | [6] -0.55%

Cc1ccc2nc3c(C)c(Cl)c(=O)cc-3sc2c1
inactive: [1] 7% | [2] 19.4% | [3] 7.4% | [4] -0.1% | [5] -2.4% | [6] 36.5%

COc1cc(C2SCC(=O)N2c2ccc(-n3c(-c4ccccc4)nc4ccccc4c3=O)cc2)cc(OC)c1OC (configuration not stated)
inactive: [1] -17.3% | [2] -8.85% | [3] -4.4% | [4] -7.8% | [5] 8.05% | [6] 4.5%

CCOS(=O)(=O)CC(C)C(C)C (configuration not stated)
inactive: [1] 4.75% | [2] -17.3% | [3] -7.8% | [4] -18.1% | [5] -5.65% | [6] -9.1%

CC(C)CC(F)(C(N)=O)C(N)=O
inactive: [1] -4.6% | [2] -4.15% | [3] -3.4% | [4] -3.05% | [5] -5.65% | [6] -4.2%

Nc1c(Br)c(Cl)c(Br)c2c1-c1ccc(Cl)cc1C2
inactive: [1] -13.1% | [2] -4.8% | [3] -1.4% | [4] -19.9% | [5] 7.15% | [6] 5.05%

CSc1nc(NC2OC(COC(C)=O)C(OC(C)=O)C(OC(C)=O)C2OC(C)=O)c(-c2csc(N)n2)c(=O)n1C (configuration not stated)
inactive: [1] -6.8% | [2] -38% | [3] -22.4% | [4] 10.2% | [5] -8.15% | [6] 13.3%

COC(=O)N/N=C(/C)c1ccco1
inactive: [1] 8.75% | [2] 27.9% | [3] 3.55% | [4] 1.55% | [5] 14.8% | [6] 16.2%

Nc1cc([N+](=O)[O-])ccc1-c1ccc([N+](=O)[O-])cc1
inactive: [1] 3.25% | [2] -2.2% | [3] 8.1% | [4] 10.2% | [5] 15.2% | [6] -8.85%

COc1ccc(C(C)=O)c(C)c1OC
inactive: [1] 22.6% | [2] 3.65% | [3] 19.6% | [4] 10.4% | [5] -22.2% | [6] 15.2%

CN(C(N)=O)C1CCCC1
inactive: [1] 12% | [2] -21.3% | [3] -5.65% | [4] 1.4% | [5] 9.4% | [6] 6.35%

CCOC(=O)CSC(=O)NCCCl
inactive: [1] 21.1% | [2] -0.5% | [3] -2.8% | [4] 8.45% | [5] 17.6% | [6] 9.1%

CCN(CC)C(=O)c1c(-c2ccccc2)nc(-c2ccccc2)c(C(=O)N(CC)CC)c1Cl
inactive: [1] 42% | [2] 14.6% | [3] 21.6% | [4] 21.6% | [5] 1.05% | [6] 27.8%

Clc1ccc(/C=C2\c3ccccc3-c3nc4ccccc4nc32)cc1
inactive: [1] -6.7% | [2] -8.05% | [3] -8.65% | [4] -13.4% | [5] -8.25% | [6] -21.9%

CC(=O)CCC(CC=O)C(C)C (configuration not stated)
inactive: [1] 3.35% | [2] 0% | [3] 7.6% | [4] -4.9% | [5] -3.65% | [6] 2.6%

CC(=O)NNC(=S)N/C=C(/C(=O)c1ccccc1)c1ccccc1
inactive: [1] -22.7% | [2] -9.45% | [3] -16.7% | [4] 3.75% | [5] -16.4% | [6] -6.9%

COc1cc2c(C)nc3c4cc5c(cc4ccc3c2cc1OC)OCO5
inactive: [1] -12.4% | [2] 8.2% | [3] 18.2% | [4] -41.9% | [5] 40.2% | [6] 1%

O=C(c1ccco1)N(C(=S)N1CCN(c2ccccc2)CC1)C1CCCCC1
inactive: [1] 16.4% | [2] 25.4% | [3] 26.4% | [4] 36% | [5] 24.4% | [6] 19.1%

CC1(C)c2ccccc2-c2nc3ccccc3nc2C1O (configuration not stated)
inactive: [1] 4.65% | [2] 18.8% | [3] -8% | [4] -14% | [5] 1.95% | [6] -9.7%

O=c1[nH]cnc2c1ncn2CCCc1ccccc1
inactive: [1] -1% | [2] 7.5% | [3] 2.8% | [4] -69.6% | [5] 3% | [6] -17.1%

c1ccc(N2CCCC2(c2ccccc2)c2ccccc2)cc1
inactive: [1] 29.1% | [2] 11.3% | [3] 47.1% | [4] -11.8% | [5] 22.9% | [6] 28.4%

[O-]/[N+]1=[N+](\[O-])c2ccccc2CCCc2ccccc21
inactive: [1] -7.35% | [2] -7.3% | [3] -2.6% | [4] -34.1% | [5] -12.8% | [6] -7.1%

COC1CCC2C(C1)C(C1CCCCC1)C1CCCCC1C2C1CCCCC1 (configuration not stated)
inactive: [1] -1.1% | [2] 8.05% | [3] -14.6% | [4] -7.25% | [5] -0.9% | [6] -7.65%

Cn1c(=O)c(C(=O)NC23CC4CC(CC(C4)C2)C3)c(O)c2ccccc21
inactive: [1] -44.2% | [2] -37% | [3] -46.5% | [4] -16.3% | [5] -53% | [6] -19.9%

O=C(NO)/C(CC(=O)c1ccccc1O)=N\O
inactive: [1] -5.4% | [2] -21.6% | [3] -11.2% | [4] -2.05% | [5] -4.15% | [6] -7.75%

COc1ccc(C(=O)c2ccccc2)c(N)c1
inactive: [1] 11.2% | [2] 13.1% | [3] -2.4% | [4] -18.9% | [5] -17.9% | [6] 10.4%

C1CCC(C2CCCC[N-]2)[N-]C1.[Cl][Cu][Cl] (configuration not stated)
inactive: [1] 7.35% | [2] 10.3% | [3] 9.85% | [4] 9.6% | [5] -4.85% | [6] 13.7%

COc1ccc([N+](=O)[O-])c(C#N)c1
inactive: [1] 5.95% | [2] -2.2% | [3] 3.35% | [4] -9.75% | [5] -9.4% | [6] -46.6%

CC(=O)CC(C)(C)OCc1ccccc1
inactive: [1] -21.9% | [2] -4.95% | [3] -12.2% | [4] -43.4% | [5] 0.4% | [6] 26.1%

COc1nc2c(c(=O)n1C)N(C(C)=O)C1C(N2)OCC(OC(C)=O)C1OC(C)=O (configuration not stated)
inactive: [1] -13.4% | [2] 8.65% | [3] -2.55% | [4] 5.45% | [5] -7.6% | [6] -32.1%

Oc1ccc(-c2nnc(-c3ccc(O)cc3)nn2)cc1
inactive: [1] 10.8% | [2] 17.4% | [3] 21.1% | [4] 17.4% | [5] 23.2% | [6] 10.9%

CCc1nc(N)nc(N)c1-c1ccc(Cl)c([N+](=O)[O-])c1
inactive: [1] 4.35% | [2] 4.95% | [3] -8.35% | [4] -7.1% | [5] -31.1% | [6] -13.6%

FC1(F)SC2c3ccccc3CC2C1(F)F (configuration not stated)
inactive: [1] 20.4% | [2] 6.15% | [3] 7.75% | [4] -47.2% | [5] 8.35% | [6] 9.95%

C#CC1(c2ccccc2)OCCO1
inactive: [1] 21.9% | [2] 17.4% | [3] 16.3% | [4] 4.55% | [5] -13.2% | [6] 27.4%

CCCCCCCCN1N=C(C)CCC1=O
inactive: [1] -7.55% | [2] -9.2% | [3] -0.45% | [4] -23.7% | [5] -25.7% | [6] -8.55%

CCc1ccc(CC(=S)N2CCOCC2)cc1
inactive: [1] 4.2% | [2] 1.45% | [3] 5.55% | [4] -1.7% | [5] -15.9% | [6] -3.9%

COC(=O)CC(c1ccc2c(c1)OCO2)N1CCCCC1 (configuration not stated)
inactive: [1] 7.35% | [2] -12.9% | [3] -11.7% | [4] -22.9% | [5] -1% | [6] 11.2%
